Columns and labels:
Assay in all cases: DAPPL (digital affinity profiling via proximity ligation, sequencing); 10 mM Tris-HCl pH 7.5, 50 mM NaCl, 1 mM DTT, 4% glycerol, room temperature, 30 min; GST-TFs on glutathione beads, 16-mer random dsDNA library, 0.1% formaldehyde crosslink after washing; high values mean tight binding
[1] = target: T1, FEV (Homo sapiens, UniProt Q99581 1-238); details: protein: recombinant; tags: N-terminal GST; dsDNA, one strand shown
T1 sequence: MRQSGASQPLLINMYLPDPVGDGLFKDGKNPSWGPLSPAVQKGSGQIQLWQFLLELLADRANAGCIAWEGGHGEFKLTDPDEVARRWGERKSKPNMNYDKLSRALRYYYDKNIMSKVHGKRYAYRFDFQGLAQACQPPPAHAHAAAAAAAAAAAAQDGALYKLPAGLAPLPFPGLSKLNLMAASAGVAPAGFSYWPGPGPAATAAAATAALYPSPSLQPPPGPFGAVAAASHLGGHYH
In short: (§1)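 Sequencing on an Illumina NextSeq500 followed washing, crosslinking with 0.1% formaldehyde, proximity ligation (BsaI/T4 ligase, 1 h, 37 °C) and PCR amplification of pools that had been incubated for 30 min at room temperature with 200 nmole of a random double-stranded 16-mer DNA library in Tris/NaCl/DTT/glycerol buffer. Each pool held DNA-barcoded human transcription factors, expressed in yeast as GST fusions and captured on glutathione beads, plus a tag-only sample. Binding signal is a hexamer's read frequency for a factor divided by its frequency in the tag-only sample.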

[2] = target: ETV5 (Homo sapiens, UniProt P41161 1-510); details: protein: recombinant; tags: N-terminal GST; dsDNA, one strand shown
In short: as §1

[3] = target: HSF1 (Homo sapiens, UniProt Q00613 1-529); details: protein: recombinant; tags: N-terminal GST; chain copies: 3; dsDNA, one strand shown
In short: as §1

[4] = target: T2, SPIC (Homo sapiens, UniProt Q8N5J4 1-248); details: protein: recombinant; tags: N-terminal GST; dsDNA, one strand shown
T2 sequence: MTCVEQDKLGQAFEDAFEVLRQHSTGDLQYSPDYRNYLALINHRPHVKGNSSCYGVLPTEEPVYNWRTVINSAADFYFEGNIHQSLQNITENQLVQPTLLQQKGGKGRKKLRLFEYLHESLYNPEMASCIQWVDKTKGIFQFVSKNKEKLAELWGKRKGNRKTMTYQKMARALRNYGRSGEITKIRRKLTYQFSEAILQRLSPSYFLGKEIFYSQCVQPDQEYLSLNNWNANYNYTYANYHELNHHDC
In short: as §1

[5] = target: ELF4 (Homo sapiens, UniProt Q99607 1-663); details: protein: recombinant; tags: N-terminal GST; dsDNA, one strand shown
In short: as §1

[6] = target: T3, ELK4 (Homo sapiens, UniProt P28324-2 1-405); details: protein: recombinant; tags: N-terminal GST; dsDNA, one strand shown
T3 sequence: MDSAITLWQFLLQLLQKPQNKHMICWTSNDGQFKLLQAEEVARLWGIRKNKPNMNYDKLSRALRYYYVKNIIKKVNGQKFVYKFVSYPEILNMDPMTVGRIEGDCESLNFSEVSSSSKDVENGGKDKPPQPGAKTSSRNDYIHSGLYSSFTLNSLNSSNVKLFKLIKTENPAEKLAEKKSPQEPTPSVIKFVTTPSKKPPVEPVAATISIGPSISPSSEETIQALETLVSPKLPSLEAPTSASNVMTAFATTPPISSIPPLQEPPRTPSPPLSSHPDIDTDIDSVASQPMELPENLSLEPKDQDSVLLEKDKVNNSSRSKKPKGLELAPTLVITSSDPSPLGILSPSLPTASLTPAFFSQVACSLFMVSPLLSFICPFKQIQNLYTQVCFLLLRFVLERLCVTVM
In short: as §1

[7] = target: T4, ETV2 (Homo sapiens, UniProt O00321 1-342); details: protein: recombinant; tags: N-terminal GST; dsDNA, one strand shown
T4 sequence: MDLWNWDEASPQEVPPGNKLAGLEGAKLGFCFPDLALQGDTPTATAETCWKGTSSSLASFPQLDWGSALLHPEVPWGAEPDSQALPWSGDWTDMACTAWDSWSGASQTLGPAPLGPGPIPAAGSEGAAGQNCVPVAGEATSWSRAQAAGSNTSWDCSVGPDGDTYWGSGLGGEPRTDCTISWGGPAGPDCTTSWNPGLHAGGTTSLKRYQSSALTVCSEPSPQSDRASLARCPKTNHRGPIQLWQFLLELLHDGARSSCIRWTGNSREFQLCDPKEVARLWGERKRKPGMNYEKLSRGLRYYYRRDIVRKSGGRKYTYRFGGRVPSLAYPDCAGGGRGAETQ
In short: as §1

[8] = target: T5, ELF3 (Homo sapiens, UniProt P78545 1-371); details: protein: recombinant; tags: N-terminal GST; dsDNA, one strand shown
T5 sequence: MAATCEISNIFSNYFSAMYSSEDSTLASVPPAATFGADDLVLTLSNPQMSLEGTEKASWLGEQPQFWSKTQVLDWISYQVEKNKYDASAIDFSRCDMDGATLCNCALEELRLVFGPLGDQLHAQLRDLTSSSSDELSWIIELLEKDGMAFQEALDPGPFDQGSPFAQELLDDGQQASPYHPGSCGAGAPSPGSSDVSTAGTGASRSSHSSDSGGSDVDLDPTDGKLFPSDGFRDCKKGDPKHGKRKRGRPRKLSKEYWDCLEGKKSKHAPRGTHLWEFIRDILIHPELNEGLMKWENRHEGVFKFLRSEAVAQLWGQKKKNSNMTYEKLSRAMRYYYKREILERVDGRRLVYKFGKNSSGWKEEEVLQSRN
In short: as §1

[9] = target: CRX (Homo sapiens, UniProt O43186 1-299); details: protein: recombinant; tags: N-terminal GST; dsDNA, one strand shown
In short: as §1

[10] = target: ETV1 (Homo sapiens, UniProt P50549 1-477); details: protein: recombinant; tags: N-terminal GST; dsDNA, one strand shown
In short: as §1

[11] = target: T6, ERF (Homo sapiens, UniProt P50548 1-548); details: protein: recombinant; tags: N-terminal GST; dsDNA, one strand shown
T6 sequence: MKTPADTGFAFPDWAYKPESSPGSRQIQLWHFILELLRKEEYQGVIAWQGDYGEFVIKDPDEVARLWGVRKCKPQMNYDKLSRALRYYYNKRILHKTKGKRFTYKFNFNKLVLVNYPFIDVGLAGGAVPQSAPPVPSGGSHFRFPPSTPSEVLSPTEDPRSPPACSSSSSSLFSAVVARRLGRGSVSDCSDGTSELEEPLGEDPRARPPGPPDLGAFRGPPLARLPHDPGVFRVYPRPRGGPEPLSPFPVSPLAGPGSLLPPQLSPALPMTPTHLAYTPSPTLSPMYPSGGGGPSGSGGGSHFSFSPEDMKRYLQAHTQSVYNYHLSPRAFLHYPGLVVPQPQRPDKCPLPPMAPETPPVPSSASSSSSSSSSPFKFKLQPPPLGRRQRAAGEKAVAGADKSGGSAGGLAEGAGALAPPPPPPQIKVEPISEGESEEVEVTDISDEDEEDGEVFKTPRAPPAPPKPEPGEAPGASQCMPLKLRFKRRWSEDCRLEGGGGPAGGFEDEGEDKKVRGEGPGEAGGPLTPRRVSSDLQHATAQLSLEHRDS
In short: as §1

[12] = target: T7, ETV3L (Homo sapiens, UniProt Q6ZN32 1-361); details: protein: recombinant; tags: N-terminal GST; dsDNA, one strand shown
T7 sequence: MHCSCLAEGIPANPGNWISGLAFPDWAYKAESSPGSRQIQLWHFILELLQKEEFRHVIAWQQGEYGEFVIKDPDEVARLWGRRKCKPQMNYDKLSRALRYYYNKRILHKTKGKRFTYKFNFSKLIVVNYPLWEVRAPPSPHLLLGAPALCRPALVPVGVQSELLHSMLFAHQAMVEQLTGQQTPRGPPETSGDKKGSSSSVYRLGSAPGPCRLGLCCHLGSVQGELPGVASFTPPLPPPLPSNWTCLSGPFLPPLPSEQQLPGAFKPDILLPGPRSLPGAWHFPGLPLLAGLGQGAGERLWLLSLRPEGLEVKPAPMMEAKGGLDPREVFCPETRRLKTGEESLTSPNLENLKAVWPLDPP
In short: as §1

[13] = target: T8, ETS2 (Homo sapiens, UniProt P15036 1-469); details: protein: recombinant; tags: N-terminal GST; dsDNA, one strand shown
T8 sequence: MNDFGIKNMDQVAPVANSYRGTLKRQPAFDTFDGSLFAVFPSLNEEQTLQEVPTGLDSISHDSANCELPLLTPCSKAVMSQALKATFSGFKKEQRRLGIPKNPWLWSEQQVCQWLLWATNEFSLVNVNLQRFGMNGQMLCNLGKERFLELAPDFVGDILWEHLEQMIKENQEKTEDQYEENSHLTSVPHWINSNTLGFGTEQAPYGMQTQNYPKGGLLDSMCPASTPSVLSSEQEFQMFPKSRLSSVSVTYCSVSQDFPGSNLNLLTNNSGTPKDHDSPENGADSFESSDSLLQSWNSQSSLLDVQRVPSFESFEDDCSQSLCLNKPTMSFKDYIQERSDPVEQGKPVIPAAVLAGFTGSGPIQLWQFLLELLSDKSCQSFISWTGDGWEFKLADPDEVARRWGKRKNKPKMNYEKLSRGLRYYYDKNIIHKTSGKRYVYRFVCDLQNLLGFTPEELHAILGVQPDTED
In short: as §1

[14] = target: T9, SPDEF (Homo sapiens, UniProt O95238 1-335); details: protein: recombinant; tags: N-terminal GST; dsDNA, one strand shown
T9 sequence: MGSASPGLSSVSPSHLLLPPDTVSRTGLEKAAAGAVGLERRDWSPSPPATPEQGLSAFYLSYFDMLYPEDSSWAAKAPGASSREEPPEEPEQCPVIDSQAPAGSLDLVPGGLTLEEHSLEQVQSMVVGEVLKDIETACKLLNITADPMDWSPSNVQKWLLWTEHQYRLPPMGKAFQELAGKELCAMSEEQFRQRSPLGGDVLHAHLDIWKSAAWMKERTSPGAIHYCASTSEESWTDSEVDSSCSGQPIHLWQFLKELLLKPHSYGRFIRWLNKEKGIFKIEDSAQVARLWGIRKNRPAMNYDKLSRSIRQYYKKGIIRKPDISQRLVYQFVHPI
In short: as §1

[15] = target: T10, ETV7 (Homo sapiens, UniProt Q9Y603 1-341); details: protein: recombinant; tags: N-terminal GST; dsDNA, one strand shown
T10 sequence: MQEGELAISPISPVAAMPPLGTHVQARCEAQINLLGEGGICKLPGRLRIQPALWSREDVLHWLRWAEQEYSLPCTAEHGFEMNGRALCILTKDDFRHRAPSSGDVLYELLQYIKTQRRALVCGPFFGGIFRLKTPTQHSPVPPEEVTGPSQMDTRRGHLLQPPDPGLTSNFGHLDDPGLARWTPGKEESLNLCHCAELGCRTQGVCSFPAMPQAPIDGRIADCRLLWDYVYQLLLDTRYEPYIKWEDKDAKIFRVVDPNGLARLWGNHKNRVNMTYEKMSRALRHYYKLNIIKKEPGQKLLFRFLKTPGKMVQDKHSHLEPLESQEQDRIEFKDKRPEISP
In short: as §1

[16] = target: T11, ELF5 (Homo sapiens, UniProt Q9UKW6-2 1-255); details: protein: recombinant; tags: N-terminal GST; dsDNA, one strand shown
T11 sequence: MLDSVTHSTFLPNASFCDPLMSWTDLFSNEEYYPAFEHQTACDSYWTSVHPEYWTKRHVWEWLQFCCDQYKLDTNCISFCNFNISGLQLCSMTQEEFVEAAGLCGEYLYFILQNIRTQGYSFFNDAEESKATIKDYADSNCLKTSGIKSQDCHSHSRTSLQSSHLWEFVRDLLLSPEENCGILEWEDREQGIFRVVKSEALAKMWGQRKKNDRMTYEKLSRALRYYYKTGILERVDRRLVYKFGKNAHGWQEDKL
In short: as §1

[17] = target: T12, ETV3 (Homo sapiens, UniProt P41162-2 1-143); details: protein: recombinant; tags: N-terminal GST; dsDNA, one strand shown
T12 sequence: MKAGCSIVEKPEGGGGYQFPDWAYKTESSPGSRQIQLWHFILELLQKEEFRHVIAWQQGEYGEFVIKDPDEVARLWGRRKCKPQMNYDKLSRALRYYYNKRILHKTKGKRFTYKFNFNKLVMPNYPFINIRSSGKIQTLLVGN
In short: as §1

[18] = target: ETV6 (Homo sapiens, UniProt P41212 1-452); details: protein: recombinant; tags: N-terminal GST; dsDNA, one strand shown
In short: as §1

Chain of ETV5 (P41161 whole entry): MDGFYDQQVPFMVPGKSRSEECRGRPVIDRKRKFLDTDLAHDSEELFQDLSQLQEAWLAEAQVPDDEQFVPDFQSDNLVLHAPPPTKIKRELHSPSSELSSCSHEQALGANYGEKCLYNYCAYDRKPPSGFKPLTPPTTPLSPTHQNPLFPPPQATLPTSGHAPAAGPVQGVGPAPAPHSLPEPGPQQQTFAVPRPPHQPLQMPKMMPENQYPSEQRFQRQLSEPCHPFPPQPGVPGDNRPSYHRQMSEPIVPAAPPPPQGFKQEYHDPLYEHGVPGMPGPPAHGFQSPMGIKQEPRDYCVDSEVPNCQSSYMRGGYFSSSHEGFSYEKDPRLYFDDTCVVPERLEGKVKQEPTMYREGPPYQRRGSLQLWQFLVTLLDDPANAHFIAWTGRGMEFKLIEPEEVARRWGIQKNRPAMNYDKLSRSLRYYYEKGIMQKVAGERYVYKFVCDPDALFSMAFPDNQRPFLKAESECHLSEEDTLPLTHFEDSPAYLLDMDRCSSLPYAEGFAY
Chain of CRX (O43186 whole entry): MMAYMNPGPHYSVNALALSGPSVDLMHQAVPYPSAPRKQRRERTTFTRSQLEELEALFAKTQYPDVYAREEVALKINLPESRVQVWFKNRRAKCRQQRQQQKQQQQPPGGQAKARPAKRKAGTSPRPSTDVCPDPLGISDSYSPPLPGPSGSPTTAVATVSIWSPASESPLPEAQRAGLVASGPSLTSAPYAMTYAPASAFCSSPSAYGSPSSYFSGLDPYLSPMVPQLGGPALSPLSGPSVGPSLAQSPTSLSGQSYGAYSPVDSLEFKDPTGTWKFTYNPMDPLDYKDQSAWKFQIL
Chain of ETV1 (P50549 whole entry): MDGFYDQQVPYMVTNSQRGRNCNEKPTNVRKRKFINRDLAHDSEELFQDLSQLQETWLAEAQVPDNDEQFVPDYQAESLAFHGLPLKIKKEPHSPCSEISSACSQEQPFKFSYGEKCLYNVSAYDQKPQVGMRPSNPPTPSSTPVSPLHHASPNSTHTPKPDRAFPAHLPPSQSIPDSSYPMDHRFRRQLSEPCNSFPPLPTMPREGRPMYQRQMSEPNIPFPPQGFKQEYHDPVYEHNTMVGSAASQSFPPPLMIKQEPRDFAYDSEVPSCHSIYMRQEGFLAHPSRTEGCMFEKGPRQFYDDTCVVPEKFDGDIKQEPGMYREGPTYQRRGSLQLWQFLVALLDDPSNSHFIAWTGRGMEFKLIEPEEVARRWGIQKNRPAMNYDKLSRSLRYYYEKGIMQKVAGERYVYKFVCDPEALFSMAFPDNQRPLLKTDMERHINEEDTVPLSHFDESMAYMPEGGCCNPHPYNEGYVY
Chain of ELF4 (Q99607 whole entry): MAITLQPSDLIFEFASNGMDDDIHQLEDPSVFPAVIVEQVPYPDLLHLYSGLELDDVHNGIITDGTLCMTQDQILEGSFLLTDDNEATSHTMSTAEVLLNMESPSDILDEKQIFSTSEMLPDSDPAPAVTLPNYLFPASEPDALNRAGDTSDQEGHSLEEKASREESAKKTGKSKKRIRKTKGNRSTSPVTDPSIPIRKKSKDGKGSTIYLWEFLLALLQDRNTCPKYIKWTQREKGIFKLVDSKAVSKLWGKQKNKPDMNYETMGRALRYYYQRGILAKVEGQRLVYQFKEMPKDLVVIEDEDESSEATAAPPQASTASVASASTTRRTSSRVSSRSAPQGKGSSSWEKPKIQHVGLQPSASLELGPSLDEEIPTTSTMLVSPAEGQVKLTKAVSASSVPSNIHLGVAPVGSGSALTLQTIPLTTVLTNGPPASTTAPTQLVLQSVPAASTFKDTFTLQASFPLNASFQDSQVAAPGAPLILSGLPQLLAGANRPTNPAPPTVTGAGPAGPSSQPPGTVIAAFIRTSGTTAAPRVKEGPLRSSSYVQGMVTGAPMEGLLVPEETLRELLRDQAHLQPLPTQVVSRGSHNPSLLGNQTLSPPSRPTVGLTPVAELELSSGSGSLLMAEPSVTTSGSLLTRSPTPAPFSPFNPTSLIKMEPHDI
Chain of ETV6 (P41212 whole entry): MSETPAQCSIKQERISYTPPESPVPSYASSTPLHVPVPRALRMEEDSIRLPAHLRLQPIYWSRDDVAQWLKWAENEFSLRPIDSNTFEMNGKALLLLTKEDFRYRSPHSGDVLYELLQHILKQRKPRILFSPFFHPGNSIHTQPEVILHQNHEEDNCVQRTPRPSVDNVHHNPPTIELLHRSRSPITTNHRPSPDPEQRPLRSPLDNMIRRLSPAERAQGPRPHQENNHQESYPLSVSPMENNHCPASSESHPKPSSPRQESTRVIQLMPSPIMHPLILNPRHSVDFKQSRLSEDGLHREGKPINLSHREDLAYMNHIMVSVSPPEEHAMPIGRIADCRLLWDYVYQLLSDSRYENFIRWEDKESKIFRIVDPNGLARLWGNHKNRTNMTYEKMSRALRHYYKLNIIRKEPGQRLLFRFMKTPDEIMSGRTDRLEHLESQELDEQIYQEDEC
Chain of HSF1 (Q00613 whole entry): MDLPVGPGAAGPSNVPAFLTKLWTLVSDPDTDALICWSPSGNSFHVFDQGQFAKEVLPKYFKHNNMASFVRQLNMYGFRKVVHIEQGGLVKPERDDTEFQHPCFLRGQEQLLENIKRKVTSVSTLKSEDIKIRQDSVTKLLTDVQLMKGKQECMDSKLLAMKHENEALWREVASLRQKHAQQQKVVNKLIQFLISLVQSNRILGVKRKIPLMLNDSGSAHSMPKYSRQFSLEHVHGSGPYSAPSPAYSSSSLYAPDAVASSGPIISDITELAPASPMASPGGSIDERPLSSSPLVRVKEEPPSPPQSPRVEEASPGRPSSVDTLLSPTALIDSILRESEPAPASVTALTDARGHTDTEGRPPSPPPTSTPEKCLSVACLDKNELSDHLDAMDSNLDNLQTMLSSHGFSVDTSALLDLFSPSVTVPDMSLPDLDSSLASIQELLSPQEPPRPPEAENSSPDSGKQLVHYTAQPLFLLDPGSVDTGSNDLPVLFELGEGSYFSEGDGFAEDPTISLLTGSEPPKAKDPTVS

Row | Sequence | binding signal [1] | binding signal [2] | binding signal [3] | binding signal [4] | binding signal [5] | binding signal [6] | binding signal [7] | binding signal [8] | binding signal [9] | binding signal [10] | binding signal [11] | binding signal [12] | binding signal [13] | binding signal [14] | binding signal [15] | binding signal [16] | binding signal [17] | binding signal [18]
1 | ATTTTG | 1.15 fold enrichment (6-mer frequency, TF over GST control) | 1.28 fold enrichment (6-mer frequency, TF over GST control) | 1.28 fold enrichment (6-mer frequency, TF over GST control) | 1.09 fold enrichment (6-mer frequency, TF over GST control) | 1.25 fold enrichment (6-mer frequency, TF over GST control) | 1.31 fold enrichment (6-mer frequency, TF over GST control) | 1.33 fold enrichment (6-mer frequency, TF over GST control) | 1.31 fold enrichment (6-mer frequency, TF over GST control) | 1.32 fold enrichment (6-mer frequency, TF over GST control) | 1.31 fold enrichment (6-mer frequency, TF over GST control) | 1.24 fold enrichment (6-mer frequency, TF over GST control) | 1.29 fold enrichment (6-mer frequency, TF over GST control) | 1.2 fold enrichment (6-mer frequency, TF over GST control) | 1.09 fold enrichment (6-mer frequency, TF over GST control) | 1.14 fold enrichment (6-mer frequency, TF over GST control) | 1.2 fold enrichment (6-mer frequency, TF over GST control) | 1.1 fold enrichment (6-mer frequency, TF over GST control) | 1.24 fold enrichment (6-mer frequency, TF over GST control)
2 | TAACCC | 1.26 fold enrichment (6-mer frequency, TF over GST control) | 1.31 fold enrichment (6-mer frequency, TF over GST control) | 1.3 fold enrichment (6-mer frequency, TF over GST control) | 1.35 fold enrichment (6-mer frequency, TF over GST control) | 1.32 fold enrichment (6-mer frequency, TF over GST control) | 1.2 fold enrichment (6-mer frequency, TF over GST control) | 1.17 fold enrichment (6-mer frequency, TF over GST control) | 1.29 fold enrichment (6-mer frequency, TF over GST control) | 1.77 fold enrichment (6-mer frequency, TF over GST control) | 1.29 fold enrichment (6-mer frequency, TF over GST control) | 1.17 fold enrichment (6-mer frequency, TF over GST control) | 1.22 fold enrichment (6-mer frequency, TF over GST control) | 1.26 fold enrichment (6-mer frequency, TF over GST control) | 1.32 fold enrichment (6-mer frequency, TF over GST control) | 1.31 fold enrichment (6-mer frequency, TF over GST control) | 1.3 fold enrichment (6-mer frequency, TF over GST control) | 1.26 fold enrichment (6-mer frequency, TF over GST control) | 1.3 fold enrichment (6-mer frequency, TF over GST control)
